In PubChem BioAssay (NCI):
About 83,000 compounds went through this panel and 20% of them were active in at least one assay; those are over-represented in the sample as a whole.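 Activity criterion: percent growth below 10, measured after cells in 96-well plates were exposed to a single compound concentration for 48 hours.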 A number with no mark means an inactive call. The source made the active and inactive calls.

Each compound was assayed on HS 578T breast (assay: NCI-60 one-dose screen, 48 h (100 = growth as untreated, 0 = no growth, -100 = all killed)). Settings: 10 µM unless noted.

In order of falling growth:
1. Cc1ccc(C(=O)c2ccc(CC(=O)N/N=C/c3ccccc3O)n2C)cc1  104%
2. COc1cc2oc(-c3cccc(NC(=O)c4ccccc4)c3)cc(=O)c2c(OC)c1OC  97.2%
3. COc1ccc(C/C(C)=C(\c2ccc(Cl)cc2)c2ccc(OCCN3CCCCC3)cc2)cc1  86.8%
4. CC(C)(C)[Si](C)(C)OC1[C@@H](CNC(=O)NC(=O)NC(N)=O)O[C@@H](n2cnc3c(NC(=O)Nc4ccccc4)ncnc32)[C@H]1O[Si](C)(C)C(C)(C)C (stereo not given in full)  77.1%
5. CCCCNC(=O)Oc1ccc(/C(=C(/C)Cc2ccc(OC)cc2)c2ccc(OCCN(CC)CC)cc2)cc1  76.9%
6. CCO/C=N/C1=C(C#N)C(c2ccc(Cl)cc2)c2sc3c(F)cccc3c2O1 (stereo not given)  55.6%
7. COc1cc(OC)c(NC(=O)c2cc3ccccc3cc2O)cc1Cl  31.1%
8. COc1ccc(/C=N\Nc2nc(SCCC(C)C)nc(-c3ccc(OC)cc3)c2C#N)cc1  29.4%
9. COC1/C=C/OC2(C)Oc3c(C)c(O)c4c(O)c(c(/C=N/Nc5ccc([N+](=O)[O-])cc5[N+](=O)[O-])c(O)c4c3C2=O)NC(=O)C(C)=C/C=C/C(C)C(O)C(C)C(O)C(C)C(OC(C)=O)C1C (stereo not given)  20%

The compounds below were run on NCI/ADR-RES ovarian in the same assay as above. Settings: 10 µM unless noted.

In order of falling growth:
1. COc1ccc(C/C(C)=C(\c2ccc(Cl)cc2)c2ccc(OCCN3CCCCC3)cc2)cc1  108%
2. N#Cc1c(-c2ccc(Cl)cc2)nc(NN2C(=O)c3ccccc3C2=O)nc1N1CCOCC1  107%
3. O=C(CSc1nnc(-c2cnccn2)n1-c1ccccc1)c1ccc(Cl)cc1  104%
4. C=C1C(=O)O[C@H]2[C@H]1CC/C(COC(=O)/C=C\C(=O)NCc1ccc(Cn3c(=O)sn(CCI)c3=O)cc1)=C\CC[C@@]1(C)O[C@@H]21  98%
5. N#Cc1nc(-c2ccc(F)cc2)oc1S(=O)(=O)N1CCCCC1  97.7%
6. [O-]/[N+](=C\c1ccc(-n2cc(Cc3ccccc3Cc3cn(-c4ccc(/C=[N+](/[O-])c5ccccc5)cc4)nn3)nn2)cc1)c1ccccc1  97.6%
7. CSc1nc(N)c(NS(=O)(=O)c2ccc(C(C)=O)cc2)c(=O)[nH]1  96.8%
8. CNc1nnc2n(-c3ccccc3)c(=O)c3cnn(-c4ccccc4)c3n12  96.6%
9. CNC(=O)c1[nH]cc(-c2ccc(OC)cc2)c1-c1cc(OC)c2c(c1OC)OCO2  95.8%
10. C=CCOC(=O)Nc1cccn([C@H](Cc2ccccc2)C(=O)NCCC(C)C)c1=O  93.1%
11. CCCCNC(=O)Oc1ccc(/C(=C(/C)Cc2ccc(OC)cc2)c2ccc(OCCN(CC)CC)cc2)cc1  91.1%
12. CCOC(=O)c1ccc(NC(=O)c2nc(-c3cc(OC)c(OC)c(OC)c3)n(-c3ccc(Cl)cc3)n2)cc1  90.8%
13. CN1C(=O)/C(=C\c2nc([P+](c3ccccc3)(c3ccccc3)c3ccccc3)c(N3CCOCC3)o2)SC1=S  90.5%
14. CC(C)(C)[Si](C)(C)OC1[C@@H](CNC(=O)NC(=O)NC(N)=O)O[C@@H](n2cnc3c(NC(=O)Nc4ccccc4)ncnc32)[C@H]1O[Si](C)(C)C(C)(C)C (stereo not given in full)  85.3%
15. COc1cc2c(c(OC)c1OC)CCC(c1cccc(C(=O)Nc3cccc(Cl)c3)c1)O2 (stereo not given)  83.8%
16. COc1ccc(/C=C/C(=O)c2cccc(OCCCCOc3cccc(C(=O)/C=C/c4ccc(OC)c(OC)c4)c3)c2)cc1OC  78.1%
17. COC1/C=C/OC2(C)Oc3c(C)c(O)c4c(O)c(c(/C=N/Nc5ccc([N+](=O)[O-])cc5[N+](=O)[O-])c(O)c4c3C2=O)NC(=O)C(C)=C/C=C/C(C)C(O)C(C)C(O)C(C)C(OC(C)=O)C1C (stereo not given)  76.7%
18. COc1ccc2cc1Oc1ccc(cc1)C[C@H]1c3c(cc4c(c3Oc3cc5c(cc3OC)CCN(C)[C@@H]5C2)OCO4)CCN1C  76.2%
19. COc1cc2nc3cc([N+](=O)[O-])ccc3c(NCCNCC(C)O)c2cc1OC (stereo not given)  75.1%
20. CC/C(=C(/c1ccc(Cl)cc1)c1ccc(OCCN(C)C)cc1)c1ccc(Cl)cc1  74.8%
21. COc1ccc(/C=N\Nc2nc(SCCC(C)C)nc(-c3ccc(OC)cc3)c2C#N)cc1  74.8%
22. COc1cc2oc(-c3cccc(NC(=O)c4ccccc4)c3)cc(=O)c2c(OC)c1OC  74.5%
23. CCOC(=O)c1c(NC(=O)c2ccc(Cl)cc2)sc2c(CN(C)C)c(O)ccc12  73.3%
24. COc1ccc(-c2cc(-c3ccc(Cl)cc3)c(C#N)c(=O)n2Cc2ccc(C(=O)Nc3ccccc3N)cc2)cc1  71.2%
25. Cc1nc2sc(C(=O)Nc3ccc(Br)cc3)c(N)c2cc1C(O)c1ccccc1 (stereo not given)  59.7%
26. Cc1ccc(CNc2ccc3nc(CCC4CCCCC4)[nH]c3c2)cc1  40.4%
27. CCO/C=N/C1=C(C#N)C(c2ccc(Cl)cc2)c2sc3c(F)cccc3c2O1 (stereo not given)  39.6%
28. C=CCc1c(O)c(C(=O)/C=C/c2ccccc2)c(OC)c2ccoc12  21%
29. COc1ccc(C(=O)c2cc3c(N)c(C(=O)Nc4ccc(C)cc4)sc3nc2C)cc1  14.9%
30. O=C(Nc1ccc(Oc2cccc(Cl)c2)c(Cl)c1)c1cnccn1  14.8%
31. COc1cc(OC)c(NC(=O)c2cc3ccccc3cc2O)cc1Cl  14.1%

`COc1ccc2c(c1)c(-c1nc(-c3c[nH]c4ccncc34)cs1)cn2C` was tested, and the growth was -52.8% (active).
With `CCC(=C(c1ccc(OCCN2CCCCC2)cc1)c1ccc(OCCN2CCCCC2)cc1)c1ccc(Cl)cc1` the growth was -84.6% (active).
For `CCCNc1nc2ccccc2c2c1S(=O)(=O)c1ccc(Cl)cc1C2=O`, the growth was 8.31% (active).
For `Cc1nc2sc(C(=O)Nc3cccc4ccccc34)c(N)c2cc1C(O)c1ccccc1` (stereo not given), the growth was 2.93% (active).
`COc1ccc(C(=O)N2c3ccccc3Sc3ccccc32)c(OC)c1` was tested, and the growth was -0.356% (active).
